GalR3 antag = blocks the human galanin receptor 3; O60755; HEK293 GalR3-CNG cAMP membrane potential fluorescence; galR3 body fused to GalR1 C-terminus; inhibition, % at 3 µM; 0.44% of 360,000 active;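 active means inhibition above the screen-wide average plus 3 SD, cut at about 13% in these data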;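 further: forskolin and galanin both at EC90 stimulate the cells; cAMP rise reported by CNG channel membrane potential dye signal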
SRC3 inh = human NCOA3 inhibition | Q9Y6Q9 | HEK293 GAL4-SRC3 luciferase reporter, luminescence | inhibition, % at 3.6 µM | 0.17% of 360,000 active | AID 588352;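 active means inhibition above a per-campaign cutoff, the mean of all compounds plus 3 SD, cut at about 60% in these data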;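 further: higher means less SRC3-driven luciferase light from the GAL4 reporter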
SRC1 inh = inhibits human SRC1 coactivator | Q15788 | inhibition, % at 3.6 µM | 0.12% of 360,000 active | HEK293 GAL4-SRC1 luciferase reporter, luminescence;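 active means inhibition above the campaign mean plus 3 SD, with each screening campaign given its own cutoff, cut at about 60% in these data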
LRH-1 inv ag = NR5A2 inverse agonism in reporter assay. 0.13% of 360,000 active. O00482. inhibition, % at 3.6 µM. HEK293T StAR-luciferase reporter, LRH-1 transfected, 24 h;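 active means inhibition above the mean inhibition of all tested compounds plus 3 SD, cut at about 73% in these data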
Target sequence (O00482 whole entry, looked up): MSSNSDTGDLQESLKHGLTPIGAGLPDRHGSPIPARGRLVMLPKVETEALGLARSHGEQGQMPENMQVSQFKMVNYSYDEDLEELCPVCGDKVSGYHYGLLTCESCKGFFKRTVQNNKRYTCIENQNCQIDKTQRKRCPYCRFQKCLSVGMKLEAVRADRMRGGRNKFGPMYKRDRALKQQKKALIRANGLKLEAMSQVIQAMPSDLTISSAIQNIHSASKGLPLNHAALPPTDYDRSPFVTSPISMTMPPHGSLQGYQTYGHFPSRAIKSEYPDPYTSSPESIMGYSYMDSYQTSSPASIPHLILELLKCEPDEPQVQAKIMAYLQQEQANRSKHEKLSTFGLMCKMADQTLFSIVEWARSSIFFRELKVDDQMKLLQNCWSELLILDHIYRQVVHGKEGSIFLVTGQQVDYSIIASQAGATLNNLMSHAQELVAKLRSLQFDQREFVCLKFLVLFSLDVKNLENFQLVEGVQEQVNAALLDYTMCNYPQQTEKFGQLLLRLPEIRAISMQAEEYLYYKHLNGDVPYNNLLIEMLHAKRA
COUP-TFII inh = inhibitors of human COUP-TFII (NR2F2). P24468. HEK293T NGFI-A luciferase reporter, luminescence. inhibition, % at 8.6 µM. 0.7% of 370,000 active;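 active means inhibition above a per-plate cutoff, mean inhibition of test wells between control levels plus 3 SD, cut at about 38% in these data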;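 further: cells cotransfected with COUP-TFII expression vector driving the NGFI-A reporter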
SRC2 inh = human SRC2 (NCOA2) inhibition. HEK293 GAL4-SRC2 luciferase reporter, luminescence. 0.17% of 370,000 active. AID 651957. inhibition, % at 9 µM. Q15596;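 active means inhibition above the mean inhibition of all tested compounds plus 3 SD, set per campaign, cut at about 52% in these data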
GalR3 antag conf = confirmation of human galanin receptor 3 antagonists; shares compounds with GalR3 antag; HEK293 GalR3 CNG cAMP biosensor, membrane potential fluorescence; galR3 fused to GalR1 carboxy tail; challenged with forskolin and galanin at EC90; inhibition, % at 3 µM; 59% of 1,600 active;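 active means inhibition above the primary screen's cutoff, the mean inhibition of all screened compounds plus 3 SD, cut at about 13% in these data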
HEK-CNG parental = acts as nonspecific agonist in parental HEK-CNG cells. AID 652268. HEK293-CNG parental cells, cAMP membrane potential fluorescence; normalised: DMSO wells 0%, forskolin wells 100%. shares compounds with GalR3 antag. activation, % at 3 µM. 10% of 1,600 active; in the data active means activation above about 1.3%
Numbers stand for hits. Rows were chosen to be rich in hits. Some 1.1% of all compounds tested hit in one or more screens of this group.

Results for CCC(NC(=O)c1ccc2c(c1)c(C)c(C)n2Cc1ccc(-c2ccccc2C#N)cc1)c1ccccc1 (stereo not drawn) ?
COUP-TFII inh: inactive; SRC2 inh: inactive

How did CCC(C)Oc1cc(-c2ccnc(Nc3cccc(Cl)c3)n2)ccn1 (stereo not drawn) do in these assays?
GalR3 antag: inactive; SRC3 inh: inactive; SRC1 inh: inactive; LRH-1 inv ag: inactive; COUP-TFII inh: inactive; SRC2 inh: inactive

Results for COc1ccc(/C=C/C(=O)Nc2ccccc2Cl)cc1S(=O)(=O)N1CCOCC1 ?
GalR3 antag: 15; SRC3 inh: inactive; SRC1 inh: inactive; LRH-1 inv ag: inactive; COUP-TFII inh: inactive; SRC2 inh: inactive; GalR3 antag conf: inactive; HEK-CNG parental: inactive

How did CCOc1cc2c(cc1OC)C(NC(=O)C(F)(F)F)CC2=O (stereo not drawn) do in these assays?
GalR3 antag: inactive; SRC3 inh: inactive; SRC1 inh: inactive; LRH-1 inv ag: inactive; COUP-TFII inh: inactive; SRC2 inh: inactive

How did Cc1cc(C)c(S(=O)(=O)c2ccc(Cl)cc2)c(Cl)n1 do in these assays?
GalR3 antag: inactive; SRC3 inh: inactive; SRC1 inh: inactive; LRH-1 inv ag: inactive; COUP-TFII inh: inactive; SRC2 inh: inactive

Results for Cc1c(C(=O)NCc2ccccc2C(F)(F)F)sc(=O)n1Cc1ccc(S(=O)(=O)N(C)C)cc1 ?
GalR3 antag: inactive; SRC3 inh: inactive; SRC1 inh: inactive; LRH-1 inv ag: inactive; COUP-TFII inh: inactive; SRC2 inh: inactive

How did c1ccc(Nc2ncnc3sc4c(c23)CCC4)cc1 do in these assays?
GalR3 antag: inactive; SRC3 inh: inactive; SRC1 inh: inactive; LRH-1 inv ag: inactive; COUP-TFII inh: inactive; SRC2 inh: inactive

How did CC(C(=O)Nc1ccc2[nH]c(=O)[nH]c2c1)N1CCN(Cc2ccc3c(c2)OCO3)CC1 (stereo not drawn) do in these assays?
GalR3 antag: 13.4; SRC3 inh: inactive; SRC1 inh: inactive; LRH-1 inv ag: inactive; COUP-TFII inh: inactive; SRC2 inh: inactive; GalR3 antag conf: 13.4; HEK-CNG parental: inactive

Results for COCCN=C1NN=C(c2cc(C)n(CC3CCCO3)c2C)CS1 (stereo not drawn) ?
GalR3 antag: inactive; SRC3 inh: inactive; SRC1 inh: inactive; LRH-1 inv ag: inactive; COUP-TFII inh: inactive; SRC2 inh: inactive

What do the screens show for `CCOC(=O)CCP(=O)(O)C(O)c1ccc(OC)cc1` (stereo not drawn)?
GalR3 antag: inactive; SRC3 inh: inactive; SRC1 inh: inactive; LRH-1 inv ag: inactive; COUP-TFII inh: inactive; SRC2 inh: inactive

What do the screens show for `O=C(O)c1cc(N/N=C/c2ccc3c(c2)OCO3)ccc1Cl`?
GalR3 antag: inactive; SRC3 inh: inactive; SRC1 inh: inactive; LRH-1 inv ag: inactive; COUP-TFII inh: inactive; SRC2 inh: inactive

Results for CCOc1ccc(CO/N=C/c2c(C)[nH]c(=O)[nH]c2=O)cc1 ?
GalR3 antag: 22.4; SRC3 inh: inactive; SRC1 inh: inactive; LRH-1 inv ag: inactive; COUP-TFII inh: inactive; SRC2 inh: inactive; GalR3 antag conf: 21.1; HEK-CNG parental: inactive

Results for COc1ccc(/C=C/C(=O)O)cc1S(=O)(=O)N1CCc2ccccc2C1 ?
SRC3 inh: inactive; SRC1 inh: inactive; LRH-1 inv ag: inactive; COUP-TFII inh: inactive; SRC2 inh: inactive; GalR3 antag conf: inactive; HEK-CNG parental: inactive

Results for O=C(NC1CCCCC1c1ccccc1)c1ccccc1 (stereo not drawn) ?
GalR3 antag: 16; SRC3 inh: inactive; SRC1 inh: inactive; LRH-1 inv ag: inactive; COUP-TFII inh: inactive; SRC2 inh: inactive; GalR3 antag conf: inactive; HEK-CNG parental: inactive

How did Cc1ccc(S(=O)(=O)NCc2ccccc2)s1 do in these assays?
GalR3 antag: inactive; SRC3 inh: inactive; SRC1 inh: inactive; LRH-1 inv ag: inactive; COUP-TFII inh: inactive; SRC2 inh: inactive

How did COC(=O)COc1ccc(S(=O)(=O)NCc2ccncc2)cc1 do in these assays?
GalR3 antag: 96; SRC3 inh: inactive; SRC1 inh: inactive; LRH-1 inv ag: inactive; COUP-TFII inh: inactive; SRC2 inh: inactive; GalR3 antag conf: 113; HEK-CNG parental: inactive

Source: PubChem (The Scripps Research Institute Molecular Screening Center)
